The results in this text go back to PubChem BioAssay (NCATS).

Inconclusive results are not listed. Unmarked numbers belong to inactive results. Calls follow the shape of the dose curve; as a rule, active = well fitted curve in the direction sought with a large enough effect; inconclusive = small, poorly fitted or top-dose-only effect, or another doubt; inactive = no such curve, though single readings can be large; an effect the other way counts as inactive or inconclusive.

One assay in a line: Cell Viability - LYMP2-005 (AID 967).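 Also: plate controls were DMSO only for no effect and 92 µM tetraoctylammonium bromide control for full effect.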 To be noted: LYMP2-005 lymphoblastoid cell viability; series mostly up to 92.2 µM; activity change, negative = viability loss: at the top concentration. In short, it runs like this: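 Human lymphoblastoid LYMP2-005 cells, 2,500 per well in complete medium, rested 5 h at 37C then compound-treated 24 h at 37C. Intracellular ATP read by CellTiter-Glo luminescence after 30 min at room temperature; AC50 from Hill-equation fits of concentration-response data.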
With `CN(C)Cc1ccccc1`, the “activity change, negative = viability loss” value is -1.86%.

With `O=C(O)CC(O)(CC(=O)O)C(=O)O`, the “activity change, negative = viability loss” value was 17.9%.

With `CCCCCCCCCC(=O)O`, the “activity change, negative = viability loss” value was 5.44%.

`COC(C)=O`: the “activity change, negative = viability loss” value is -2.93%.

Another assay can be described thus: Cell Viability - LYMP2-009 (AID 968).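 Also: 0% = DMSO alone and the full-kill end = tetraoctylammonium bromide at 92 µM; nearly all actives have a fitted effect of over 55% in size.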 To be noted: LYMP2-009 lymphoblastoid cell viability; series mostly up to 92.2 µM; activity change, negative = viability loss: at the top concentration.
With `CN(C)Cc1ccccc1`, the “activity change, negative = viability loss” value is -8.57%.

With `O=C(O)CC(O)(CC(=O)O)C(=O)O`, the “activity change, negative = viability loss” value is -23.1%.

For the compound `CCCCCCCCCC(=O)O`, the “activity change, negative = viability loss” value is -4.38%.

Consider `COC(C)=O`, for which the “activity change, negative = viability loss” value was -5.71%.

Turning to `C=Cc1ccccc1`, the “activity change, negative = viability loss” value was -16.9%.

The next assay is described as follows: Cell Viability - LYMP2-011 (AID 969).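 Also: 0% = DMSO only and full inhibition = 92 µM tetraoctylammonium bromide; nearly all actives have a fitted effect of over 60% in size.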 To be noted: LYMP2-011 lymphoblastoid cells viability; series mostly up to 92.2 µM; viability change, negative = cytotoxic: at the top concentration. The essentials:
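Cytotoxicity qHTS with ATP content as read-out: lymphoblastoid cells (2500/well) exposed to compound for 24 h at 37 C, then luciferase luminescence measured. Concentration-response data fitted with the standard Hill equation to give AC50.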
In the case of `CN(C)Cc1ccccc1`, the “viability change, negative = cytotoxic” value was 7.35%.

As to `O=C(O)CC(O)(CC(=O)O)C(=O)O`, the “viability change, negative = cytotoxic” value is -26%.

Turning to `CCCCCCCCCC(=O)O`, the “viability change, negative = cytotoxic” value was -2.06%.

With `COC(C)=O`, the “viability change, negative = cytotoxic” value is -5.69%.

On to `C=Cc1ccccc1`, for which the “viability change, negative = cytotoxic” value was -12.8%.

The nature of the next assay: Cell Viability - LYMP2-013 (AID 970).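 Also: 0% = DMSO only and full inhibition = tetraoctylammonium bromide control; nearly all actives have a fitted effect of over 55% in size.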 To be noted: LYMP2-013 lymphoblastoid cells viability; series mostly up to 92.2 µM; activity change, negative = cytotoxic: at the top concentration. In short, it runs like this:
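qHTS cytotoxicity: ATP-dependent luminescence (CellTiter-Glo, 30 min room temperature) read after 24 h compound exposure at 37 C of 2500 LYMP2-013 lymphoblastoid cells per well. Concentration-response fitted with Hill equation to give AC50.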
As to `CN(C)Cc1ccccc1`, the “activity change, negative = cytotoxic” value was -15.7%.

Regarding `CCCCCCCCCC(=O)O`, the “activity change, negative = cytotoxic” value was 0.361%.

Turning to `COC(C)=O`, the “activity change, negative = cytotoxic” value is -14.6%.

As for `C=Cc1ccccc1`, the “activity change, negative = cytotoxic” value was -12.4%.

The next assay is described as follows: Cell Viability - LYMP2-015 (AID 971).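 Also: 0% = DMSO only and full effect = 92 µM tetraoctylammonium bromide; nearly all actives have a fitted effect of over 55% in size.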 To be noted: LYMP2-015 lymphoblastoid cell viability; series mostly up to 92.2 µM; activity change, negative = lower viability: at the top concentration. In short, it runs like this: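 Cytotoxicity readout: decrease in intracellular ATP (CellTiter-Glo luminescence) in 2500 LYMP2-015 lymphoblastoid cells/well after 24 h compound exposure at 37 C. Concentration-response data fitted with the standard Hill equation to give AC50.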
Consider `CN(C)Cc1ccccc1`, for which the “activity change, negative = lower viability” value is -11.2%.

Consider `CCCCCCCCCC(=O)O`, for which the “activity change, negative = lower viability” value was -11.2%.

Take `COC(C)=O`: the “activity change, negative = lower viability” value is 4.43%.

Turning to `C=Cc1ccccc1`, the “activity change, negative = lower viability” value is -5.7%.
